In the supplement of paper PMC6609913:
Counter-ions that a name gives are not always drawn. ± gives the standard deviation of the averaged measurements. The full ranking holds about 1,300 compounds; the median of “normalised cell viability” is about 1, and the lowest 2% start at about 0.15. The entries come from a sample that favours the lowest values as a whole.

Tested on: V-C8 + BRCA2 (BRCA2-proficient hamster cells)
Assay: normalised cell viability (fraction of plate median); higher = more viable cells (less toxic)
Settings: 5 µM
Summary of the method: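 Hamster V-C8 cells lacking BRCA2 and V-C8 cells with BRCA2 restored were seeded in 96-well plates. Library drugs (10 mM DMSO stocks) were added 24 h later at 5 μM in 100 μl medium, next to DMSO control wells, for 3 days (screen 1) or 6 days (screen 2). Cell viability was read by resazurin assay, median-plate normalised (modified robust per cent of sample), and triplicate wells were averaged.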

SMILES	normalised cell viability (treatment time: 3 days)	normalised cell viability (treatment time: 6 days)
CC(C)(C)NC(=O)[C@@H]1C[C@@H]2CCCC[C@@H]2CN1C[C@@H](O)[C@H](Cc1ccccc1)NC(=O)[C@H](CC(N)=O)NC(=O)c1ccc2ccccc2n1 [Saquinavir mesylate]	0.842 ± 0.061	0.952 ± 0.073
CCN(CC)CCOc1ccc(C(=C(Cl)c2ccccc2)c2ccccc2)cc1 [Clomiphene citrate (Z,E)]	0.124 ± 0.0093	0.128 ± 0.013
CC(=O)NC[C@H]1CN(c2ccc(N3CCOCC3)c(F)c2)C(=O)O1 [Linezolid]	1.06 ± 0.11	1.04 ± 0.04
O=C1CC2(CCCC2)CC(=O)N1CCCCN1CCN(c2ncccn2)CC1 [Buspirone hydrochloride]	0.997 ± 0.038	1.083 ± 0.0083
CCN(CC)CCc1nc(-c2ccccc2)no1 [Oxalamine citrate salt]	1 ± 0.018	1.01 ± 0.03
CC[N+](C)(C)Cc1ccccc1Br [Bretylium tosylate]	0.9932 ± 0.0068	0.977 ± 0.013
O=C1Cc2cc(CCN3CCN(c4nsc5ccccc45)CC3)c(Cl)cc2N1 [Ziprasidone  Hydrochloride]	0.206 ± 0.016	0.23 ± 0.013
Nc1ccn([C@@H]2CS[C@H](CO)O2)c(=O)n1 [Lamivudine]	0.335 ± 0.012	0.406 ± 0.023
O=C1c2c(O)cccc2Cc2cccc(O)c21 [Anthralin]	0.979 ± 0.036	0.978 ± 0.018
C[C@@H]1C[C@H]2[C@@H]3C[C@H](F)C4=CC(=O)C=C[C@]4(C)[C@@]3(Cl)[C@@H](O)C[C@]2(C)[C@H]1C(=O)COC(=O)C(C)(C)C [Clocortolone pivalate]	1.03 ± 0.27	0.899 ± 0.07
C[C@@]1(O)CCOC(=O)C1 [Mevalonic-D, L acid lactone]	1.09 ± 0.038	1.06 ± 0.054
Cc1ccnc2c1NC(=O)c1cccnc1N2C1CC1 [Nevirapine]	1.03 ± 0.087	1.05 ± 0.047
CC(C(=O)O)c1ccc2c(c1)[nH]c1ccc(Cl)cc12 (stereo not given) [Carprofen]	1.04 ± 0.11	1.04 ± 0.13
C=C1/C(=C\C=C2/CCC[C@]3(C)[C@@H]([C@H](C)CCCC(C)C)CC[C@@H]23)C[C@@H](O)C[C@@H]1O [Alfacalcidol]	0.751 ± 0.062	0.719 ± 0.094
Cc1onc(-c2c(F)cccc2Cl)c1C(=O)N[C@@H]1C(=O)N2[C@@H]1SC(C)(C)[C@@H]2C(=O)O [Flucloxacillin sodium]	1.02 ± 0.065	0.984 ± 0.016
O=C(CCCCCCC(=O)Nc1ccccc1)NO [Vorinostat]	0.132 ± 0.0091	0.17 ± 0.021
COc1ccc(C2CNC(=O)C2)cc1OC1CCCC1 (stereo not given) [Rolipram]	0.985 ± 0.037	1.15 ± 0.22
OCC(O)CN1CCN(c2ccccc2)CC1 (racemic) [Dropropizine (R,S)]	1.07 ± 0.041	0.9583 ± 0.0092
O=C1NCC2(CCN(CCc3ccccc3)CC2)O1 [Fenspiride hydrochloride]	1.03 ± 0.051	1.06 ± 0.068
N#Cc1ccc(C2CCCc3cncn32)cc1 (stereo not given) [Fadrozole hydrochloride]	0.955 ± 0.11	0.949 ± 0.078
CC[C@H](c1ccc(O)cc1)[C@@H](CC)c1ccc(O)cc1 [Hexestrol]	0.9735 ± 0.0097	0.944 ± 0.19
CCN(Cc1ccncc1)C(=O)C(CO)c1ccccc1 (stereo not given) [Tropicamide]	1.065 ± 0.0083	1.01 ± 0.043

SMILES	normalised cell viability (treatment time: 3 days)	normalised cell viability (treatment time: 6 days)
c1ccc(-c2ccc(C(c3ccccc3)n3ccnc3)cc2)cc1 (stereo not given) [Bifonazole]	0.951 ± 0.042	0.914 ± 0.066
CC(=O)N(CC(O)CN(C(C)=O)c1c(I)c(C(=O)NCC(O)CO)c(I)c(C(=O)NCC(O)CO)c1I)c1c(I)c(C(=O)NCC(O)CO)c(I)c(C(=O)NCC(O)CO)c1I (stereo not drawn) [Iodixanol]	0.975 ± 0.053	1 ± 0.059
CCc1cccc2c3c([nH]c12)C(CC)(CC(=O)O)OCC3 (stereo not given) [Etodolac]	0.922 ± 0.034	1.04 ± 0.084
CCN(CCO)CCCC(C)Nc1ccnc2cc(Cl)ccc12 (stereo not given) [Hydroxychloroquine sulfate]	0.606 ± 0.024	0.666 ± 0.032
CC[C@H](C)C(=O)O[C@H]1CCC=C2C=C[C@H](C)[C@H](CC[C@@H]3C[C@@H](O)CC(=O)O3)[C@H]21 [Mevastatin]	0.246 ± 0.0034	0.23 ± 0.011
NS(=O)(=O)c1cc(C2(O)NC(=O)c3ccccc32)ccc1Cl (stereo not given) [Chlorthalidone]	1.1 ± 0.018	1.03 ± 0.079
CCCCC(CC)CNC(=N)NC(=N)NCCCCCCNC(=N)NC(=N)NCC(CC)CCCC (stereo not given) [Alexidine dihydrochloride]	0.143 ± 0.002	0.149 ± 0.011
Clc1ccc(CO/N=C(\Cn2ccnc2)c2ccc(Cl)cc2Cl)c(Cl)c1 [Oxiconazole Nitrate]	1.07 ± 0.16	0.675 ± 0.12
CCCOc1ccc2[nH]c(NC(=O)OC)nc2c1 [Oxibendazol]	0.18 ± 0.0021	0.194 ± 0.0035
Cn1c(=O)c2c(ncn2C)n(C)c1=O [Caffeine]	0.998 ± 0.053	0.996 ± 0.057
C=CCOC(Cn1ccnc1)c1ccc(Cl)cc1Cl (stereo not given) [Enilconazole]	0.985 ± 0.021	1.04 ± 0.013
CCCC(=O)Nc1ccc(OCC(O)CNC(C)C)c(C(C)=O)c1 (stereo not given) [Acebutolol hydrochloride]	0.99 ± 0.034	1.04 ± 0.012
O=C(Nc1ccc([N+](=O)[O-])cc1Cl)c1cc(Cl)ccc1O [Niclosamide]	0.139 ± 0.0082	0.127 ± 0.0065
O=C(CCCN1CCC(O)(c2ccc(Br)cc2)CC1)c1ccc(F)cc1 [Bromperidol]	0.976 ± 0.027	0.979 ± 0.038
CCOC(=O)c1ccc(N)cc1 [Benzocaine]	0.871 ± 0.023	0.9583 ± 0.0066
CC[C@H](C)C(=O)O[C@H]1C[C@@H](C)C=C2C=C[C@H](C)[C@H](CC[C@@H]3C[C@@H](O)CC(=O)O3)[C@H]21 [Lovastatin]	0.19 ± 0.015	0.153 ± 0.019
CNNCc1ccc(C(=O)NC(C)C)cc1 [Procarbazine hydrochloride]	0.879 ± 0.049	0.956 ± 0.099
COC(=O)Nc1nc2cc(C(=O)c3ccc(F)cc3)ccc2[nH]1 [Flubendazol]	0.168 ± 0.017	0.167 ± 0.0085
CC(=O)[C@H]1CC[C@H]2[C@@H]3CC=C4C[C@@H](O)CC[C@]4(C)[C@H]3CC[C@]12C [Pregnenolone]	1 ± 0.067	1.07 ± 0.12
NCCNCCNCCNCCN [Tetraethylenepentamine pentahydrochloride]	0.972 ± 0.03	1.01 ± 0.024
CC(=O)c1ccc(S(=O)(=O)NC(=O)NC2CCCCC2)cc1 [Acetohexamide]	1.22 ± 0.019	1.025 ± 0.0097
OC(CCCN1CCCCC1)(c1ccccc1)c1ccccc1 [Diphenidol hydrochloride]	1.08 ± 0.066	1.05 ± 0.025

SMILES	normalised cell viability (treatment time: 3 days)	normalised cell viability (treatment time: 6 days)
CC(=O)Oc1cccc2c1C(=O)c1c(OC(C)=O)cc(C(=O)O)cc1C2=O [Diacerein]	0.749 ± 0.038	0.796 ± 0.027
C[n+]1ccccc1/C=N/O [Pralidoxime chloride]	0.99 ± 0.036	0.9475 ± 0.0081
CC1CNc2c(cccc2S(=O)(=O)N[C@@H](CCCNC(=N)N)C(=O)N2CC[C@@H](C)C[C@@H]2C(=O)O)C1 (stereo partly drawn) [Argatroban]	1.203 ± 0.0019	1.12 ± 0.14
CN(Cc1ccc(C(C)(C)C)cc1)Cc1cccc2ccccc12 [Butenafine Hydrochloride]	1.06 ± 0.05	0.982 ± 0.048
COC(=O)C1=C(C)NC(C)=C(C(=O)OC(C)C)C1c1cccc2nonc12 (stereo not drawn) [Isradipine]	1.02 ± 0.032	0.9264 ± 0.0066
CCC1(c2ccccc2)C(=O)NCNC1=O [Primidone]	0.947 ± 0.13	0.951 ± 0.1
CN1C(C(=O)Nc2ccccn2)=C(O)c2ccccc2S1(=O)=O [Piroxicam]	1.02 ± 0.032	1.05 ± 0.015
CO[C@H]1C[C@H](O[C@H]2[C@H](C)[C@@H](O[C@@H]3O[C@H](C)C[C@H](N(C)C)[C@H]3OC(C)=O)[C@@H](C)C[C@@]3(CO3)C(=O)[C@H](C)[C@@H](OC(C)=O)[C@@H](C)[C@@H](C)OC(=O)[C@@H]2C)O[C@@H](C)[C@@H]1OC(C)=O [Troleandomycin]	1.08 ± 0.027	1.06 ± 0.04
C=C(NC(=O)C(=C)NC(=O)c1csc(C2=N[C@@H]3c4csc(n4)[C@H]4NC(=O)c5csc(n5)[C@H]([C@](C)(O)[C@@H](C)O)NC(=O)[C@H]5CSC(=N5)/C(=C/C)NC(=O)[C@H]([C@@H](C)O)NC(=O)c5csc(n5)[C@]3(CC2)NC(=O)[C@H](C)NC(=O)C(=C)NC(=O)[C@H](C)NC(=O)[C@H]([C@@H](C)CC)N[C@@H]2C=Cc3c([C@H](C)O)cc(nc3[C@H]2O)C(=O)O[C@@H]4C)n1)C(N)=O [Thiostrepton]	0.135 ± 0.0082	0.126 ± 0.013
CCCCN1CCCCC1C(=O)Nc1c(C)cccc1C (stereo not given) [Bupivacaine hydrochloride]	0.962 ± 0.049	1.03 ± 0.038
C[C@H]1c2cccc(O)c2C(=O)C2=C(O)[C@]3(O)C(=O)C(C(N)=O)=C(O)[C@@H](N(C)C)[C@@H]3[C@@H](O)[C@@H]21 [Doxycycline hydrochloride]	0.947 ± 0.025	0.982 ± 0.033
CN1CCC(OC(c2ccccc2)c2ccccc2)CC1 [Diphenylpyraline hydrochloride]	0.976 ± 0.11	1.04 ± 0.037
O=C(NCC1CCCCN1)c1cc(OCC(F)(F)F)ccc1OCC(F)(F)F (stereo not given) [Flecainide acetate]	1.12 ± 0.066	1.02 ± 0.12
CC(C)c1c(C(=O)Nc2ccccc2)c(-c2ccccc2)c(-c2ccc(F)cc2)n1CC[C@@H](O)C[C@@H](O)CC(=O)O [Atorvastatin]	0.701 ± 0.01	0.743 ± 0.017
Nc1c2c(nc3ccccc13)CCCC2 [Tacrine hydrochloride]	0.905 ± 0.038	1.09 ± 0.014
COc1ccc2cc(CCC(C)=O)ccc2c1 [Nabumetone]	1.05 ± 0.12	1.02 ± 0.044
CN[C@@H]1[C@H](O[C@H]2[C@H](O[C@H]3[C@H](O)[C@@H](O)[C@H](NC(=N)N)[C@@H](O)[C@@H]3NC(=N)N)O[C@@H](C)[C@]2(O)CO)O[C@@H](CO)[C@H](O)[C@H]1O [Dihydrostreptomycin sulfate]	0.911 ± 0.07	0.983 ± 0.042
Nc1ccc(S(=O)(=O)Nc2ccnn2-c2ccccc2)cc1 [Sulfaphenazole]	1.07 ± 0.02	1.01 ± 0.041
Clc1cnccn1 [2-Chloropyrazine]	1.02 ± 0.036	1.02 ± 0.071
N=C(N)N/N=C/c1c(Cl)cccc1Cl [Guanabenz acetate]	1.1 ± 0.022	1.01 ± 0.082
COC(=O)C1=C(C)NC(C)=C(C(=O)OC2CCCN(Cc3ccccc3)C2)C1c1cccc([N+](=O)[O-])c1 (stereo not drawn) [Benidipine hydrochloride]	0.988 ± 0.065	0.97 ± 0.04
